The full list was thinned out, with hits kept by preference.
Pf Dd2 inh: blocks in vitro growth of P. falciparum Dd2. P. falciparum Dd2 growth, SYBR Green, 72 h. Potency, µM (series often up to 28.9 µM), for inactives: top-dose activity, negative = inhibition, usual class: inhibitors. 120,000 compounds, 4.3% hits; active = well fitted inhibition curve with a large enough effect;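 note: plate controls were DMSO vehicle for no effect and reference drug for full effect; nearly all actives have a fitted effect of over 65% in size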
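Readout: SYBR Green fluorescence, 485 nm excitation, 535 nm emission, after ~16 h lysis at 37C. Before that, Dd2-infected red cells (2.5% hematocrit) grew 72 h with compound, 29 uM top final concentration.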
* = called active by the depositor; i = inactive; [ ] = dose if it differs, or a comment. Potency is the fitted concentration of half-maximal effect.

SMILES	Pf Dd2 inh
COc1ccccc1-c1ncc[nH]1	65.3%[76.6 µM]
CCOc1ccc(CCNC(=O)c2ccc(-n3c(C)cc4c3CCCC4)cc2)cc1OCC	7.94µM*
O=C(c1ccncc1)N1CCCCC1c1nc(CCOc2ccc(F)cc2)no1 (centres undefined)	-20.9%
Cc1noc(-c2cccc(OC3CN(C(=O)NC4CCCC4)C3)c2)n1	i[5.79 µM]
OC[C@@H]1CN(C2CCCC2)C[C@H]1c1nc(-c2cccnc2)no1	-11.9%
CCN1c2cc(C(=O)Nc3cccc(SC)c3)ccc2C(=O)N2CCCCCC21 (centres undefined)	6.31µM*
COCc1noc([C@@H]2CN(S(=O)(=O)Cc3cccc(F)c3)C[C@H]2C(N)=O)n1	2.7%
CCOc1ccc(Br)cc1S(=O)(=O)Nc1cccc(-c2ccc(OC)nn2)c1	4.6%
CC(=O)N1Cc2ccccc2OC2(CCN(C(=O)c3cccc4[nH]ccc34)CC2)C1	-14.3%
CCN(CC)Cc1cnc2c(C(=O)N3CCCC3c3ccccn3)cnn2c1 (centres undefined)	-14.9%
COc1ccccc1OCc1cc(C(=O)N2CCN(c3cnccn3)CC2)n[nH]1	-22.4%
CCc1nc2c(c(-c3ccc(Cl)cc3)n1)CN(Cc1cccc(F)c1)CC2	10µM*
O=C(C[C@@H]1O[C@H](CNC(=O)Nc2ccccc2)[C@@H](O)[C@H]1O)NCc1cccnc1	4.3%[44.1 µM]
CCCN1CCN(C(=O)c2cc(-c3ccc(F)cc3)cn2CC)CC1	-20.4%
Cn1nc(C2CCCN(C(=O)C3CCOCC3)C2)n(Cc2ccccc2)c1=O (centres undefined)	7.9%
O=C(NCC1CCOCC1)C1c2ccccc2C(=O)N(Cc2ccccc2)C12CCCC2 (centres undefined)	-23.4%
CCOc1ccccc1CN1C[C@@H](CO)[C@H](NC(=O)C2CC2)C1	7.94µM*
COCc1cc(C[C@@H]2C[C@H](NC3CCOCC3)C2(C)C)no1	-12.2%[44.1 µM]
COc1ccc(C(=O)N2CCC(C(=O)N3CCCCCCNC(=O)CC3)CC2)cn1	18.1%
CCCNC(=O)c1ccc2nc(CCc3ccccc3)oc2c1	3.9%
COc1cccc(-c2cnc([C@@H]3COCCN3Cc3cnc4ccccc4c3)[nH]2)c1	-10.2%[44.1 µM]
COc1ccc(-c2nc(C3CC3)nc3c2CN(S(=O)(=O)c2cccc(OC)c2)CC3)cc1	-27.7%
O=C(NCCC1CCN(C(=O)Nc2cc(F)cc(F)c2)CC1)c1cccs1	-21.6%
CN1C[C@@H]2CCCN3CCC[C@@H]([C@H]23)[C@H]1CCCC(=O)NCCN1CCCC1	i
CCCCC(=O)OC1=C(C(=O)c2ccccc2)N(CC)S(=O)(=O)c2ccccc21	1.4%
SMILES	Pf Dd2 inh
CC(C)CN(CC(C)C)CC(O)Cn1cc(/C=C/C(=O)c2ccccc2)c2ccccc21 (centres undefined)	2.51µM*
O=C(Cn1ccn2nc3c(c2c1=O)CCCC3)N1CCc2ccccc21	i
COc1ccc(-c2nc(C)nc3c2CCN(Cc2ccnn2C)CC3)cc1	i
COCCN1C(=O)c2ccccc2C(C(=O)Nc2ccc(C)cc2Cl)C12CCCC2 (centres undefined)	i
COc1ncc(-c2nc(-c3c(C)noc3C)cc3c2cc(C)n3CCN(C)C)cn1	14.1µM*
CC(C)c1noc([C@@H]2C[C@@H](O)CN2Cc2ccc(S(C)(=O)=O)cc2)n1	-11.8%[44.1 µM]
CCC1CN(C(=O)N2CCC(C(=O)NCCCc3ccccc3)CC2)c2cc(C)ccc2O1 (centres undefined)	i
COc1ccc(C2CC(=O)c3c([nH]c(C(=O)OCc4ccccc4)c3C)C2)cc1OC (centres undefined)	-15.8%
Cn1nc(C(=O)N2CCOCC(O)(CN3CCCC3)C2)ccc1=O (centres undefined)	1.7%
COc1ccccc1-c1cc(C(=O)NCc2cccnc2)nn2cccc12	-12.1%
O=C([C@@H]1C[C@H](Oc2cccnc2)CN1C(=O)c1ccc2ccccc2n1)N1CCCC1	17.8%
O=C(c1cc(F)ccc1F)N1CCN(c2nnc3ccc(Cl)cn23)CC1	i
CN1CCN(c2cc(-c3cncc(N)c3)nc(N)n2)CC1	-7.5%
Cc1cccc(CN2CCN(Cc3nc(-c4cccs4)oc3C)CC2CCO)n1 (centres undefined)	11.2µM*
N#Cc1cc(CN2CCCC(C(=O)Nc3cccc(-c4ccc(F)cc4)c3)C2)c[nH]1 (centres undefined)	10µM*
O=C(Nc1ccc(F)cc1F)N1CCCC(Cn2c(C3CC3)nc3cccnc32)C1 (centres undefined)	i
CCOC(=O)N1CCc2c(sc3c2c(=O)n(CCc2ccccc2)c(=O)n3CC(=O)Nc2ccccc2C)C1	0.0%
COc1ccc(C(=O)N2CC[C@H]3COC(=O)N3c3cc(C)ccc3C2)cc1	-3.1%[44.1 µM]
COC(=O)c1ccc(Cn2cnc3nc4c(cc3c2=O)CCCC4)cc1	55.6%
Cc1cccc(-c2ccc3c(c2)C(=O)N2CC[C@H](NC(=O)NC(C)C)C[C@H]2C(=O)N3)c1C	-4.5%[44.1 µM]
COCCCNC(=O)N1CCCOCCNC(=O)[C@@H]2CCC[C@@H]21	5.7%
CN1CCCCCCN(C(=O)C2CC2)[C@H]2CCC[C@H]2C1=O	-0.5%

Assay outcomes: PubChem BioAssay, National Center for Advancing Translational Sciences (NCATS)
